Experimental findings from PubChem BioAssay (NCI) are described below.

About 79,000 compounds went through this panel and 15% of them were active in at least one assay; those are over-represented in the sample as a whole. Values without a mark were called inactive. Active and inactive are the calls of the source. No stated cut-off is given here; in the data, active means growth inhibition above about 70%; inactive means the rest.

The first assay is described as follows: NCI Yeast Anticancer Drug Screen. Data for the mec2-1 strain (AID 157). The following applies: S. cerevisiae mec2-1 strain, at 33.0 µM, hits give high values. The essentials: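 Compounds were applied to mec2-1 yeast cells. Their growth was then compared with that of vehicle-treated cultures to give growth inhibition.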
For `CCS(=O)(=O)c1ccc(/C=C/C=N/NC(=S)NCC(C)C)cc1`, the growth inhibition was 3%.
Consider `N#CC(C(=O)Nc1ccccc1)C1=C(Cl)C(=O)c2ccccc2C1=O` (configuration not stated), for which the growth inhibition is 97% (active).
For `C[C@H](CCC(=O)NN)[C@H]1CC[C@H]2[C@@H]3CC[C@@H]4C[C@H](O)CC[C@]4(C)[C@H]3CC[C@]12C`, the growth inhibition is 5%.
Same read-out and setting: in the case of `CC[n+]1ccc2c(C)c3[nH]c4ccc(O)cc4c3c(C)c2c1` it was 6%.

Still in this assay, the particulars now being: S. cerevisiae mec2-1 strain, at 50.0 µM (retest, dose inferred, filed as 5.0), hits give high values.
Take `CCCc1cc(C(=O)OCC)cc(CCC)c1O`: the growth inhibition is 8%.
The same measure, in the same setting: next, `CC(C)[N+]([O-])(CCCNc1c2ccccc2nc2cccc([N+](=O)[O-])c12)C(C)C`: 99% (active); `COc1cc2c3c(cccc3c1)C(=O)N(CCN(C)C)C2=O`: 11%; `NC(=O)NN=C(CS)CS`: 28%.
Same read-out and setting: next, `Cc1ccc(NC(=O)/C(Cl)=C(\Cl)C(=O)O)cc1C`: 100% (active); `CCN(CC)CC[n+]1ccc2c(C)c3[nH]c4ccc(O)cc4c3c(C)c2c1`: 4%.
Same read-out and setting: in the case of `CC(CC(C)(C)[N+](C)(C)C)[N+](C)(C)C` (configuration not stated) it was 97% (active).
`COc1ccc(OC)c2cc3ccccc3cc12`: the growth inhibition was 87% (active).
Same read-out and setting: in the case of `Nc1ncncc1C(C1=C(O)COC1=O)C1=C(O)COC1=O` it was -16%; in that of `CSC1=NNC(SC)=NN1`, 41%; in that of `Cc1c(Cl)ccc2c1S(=O)(=O)c1cccc(Cl)c1-2`, 100% (active).
Still for that read-out and setting: in the case of `[O-][n+]1c2ccc(O)cc2nc2ccc(Cl)cc21` it was -13%.
In the case of `COc1ccc2ccc3ccccc3c2c1C=O`, the growth inhibition is 50%.
With `Nc1ccc2c(c1)C(=O)c1cccc(N)c1C2=O`, the growth inhibition was 68%.
Still for that read-out and setting: next, `O=C(c1ccc(Cl)cc1Cl)C(Cl)Cl`: 82% (active).
On the same count and under the same terms, next, `COc1cc(C(=O)/C=C/c2ccccc2O)ccc1O`: 99% (active).
Still for that read-out and setting: next, `O=Cc1cccc2ccc3ccccc3c12`: 41%; `O=C(Nc1ccc(Cl)cc1)OCC#CCCl`: 18%.
On to `Cn1ccnc1Oc1ccc(Cl)cc1`, for which the growth inhibition was 26%.
Same read-out and setting: in the case of `c1ccc2c(c1)C(=NCCCN1CCCCCC1)c1cccn1-2` it was -3%; in that of `C/C(=N\O)C1CC2C=C(C#N)C1N(Cc1ccccc1)C2` (configuration not stated), -13%.
Same read-out and setting: in the case of `O=[N+]([O-])C(=C(Sc1ccccc1)Sc1ccccc1)C(Cl)=C(Cl)Cl` it was 26%; in that of `CCCCCCCCCC/C=C\C(=O)O`, 74% (active); in that of `COc1ccc(N=C2C(=O)Nc3ccc(Br)cc32)cc1`, 61%.
Still for that read-out and setting: next, `COc1ccccc1C(=O)OCC1CCCN2CCCCC12` (configuration not stated): 99% (active); `CC(C)(Br)C(=O)/C=C/c1ccc(Cl)c(Cl)c1`: 49%; `Nc1ccccc1CC(O)C(=O)O` (configuration not stated): 74% (active).
Turning to `CC(=O)N/N=C/C(C)(C)C(C)(C)/C=N/NC(C)=O`, the growth inhibition is 39%.
For the compound `CN(C)c1nc2sc3c(c2c(=O)o1)CCCC3`, the growth inhibition was 29%.
On the same count and under the same terms, next, `CC(C)OC(=O)Oc1ccccc1OC(=O)OC(C)C`: -5%; `Cc1ccc(N)c(S)c1`: 75% (active).
The same measure, in the same setting: in the case of `O=C(O)c1ccccc1NC(=S)c1ccccc1` it was 96% (active).
Still for that read-out and setting: next, `COC(=O)c1ccc(NCC2=CC(=O)C=CC2=O)cc1O`: 98% (active); `NC(N)=N/N=C\c1c2ccccc2cc2ccccc12`: 42%.
Consider `COC(=O)CSSCc1ccc([N+](=O)[O-])cc1`, for which the growth inhibition is 96% (active).
The same measure, in the same setting: in the case of `CCS(=O)(=O)c1ccc(/C=C/C=N/NC(=S)NCC(C)C)cc1` it was -24%; in that of `N#CC(C(=O)Nc1ccccc1)C1=C(Cl)C(=O)c2ccccc2C1=O` (configuration not stated), 99% (active).
The same measure, in the same setting: next, `C[C@H](CCC(=O)NN)[C@H]1CC[C@H]2[C@@H]3CC[C@@H]4C[C@H](O)CC[C@]4(C)[C@H]3CC[C@]12C`: 7%.
The same measure, in the same setting: next, `CC[n+]1ccc2c(C)c3[nH]c4ccc(O)cc4c3c(C)c2c1`: 16%.

Staying with this assay, now noted: S. cerevisiae mec2-1 strain, at 50.0 µM, hits give high values.
On to `CCCc1cc(C(=O)OCC)cc(CCC)c1O`, for which the growth inhibition is 96.1% (active).
On the same count and under the same terms, next, `CC(C)[N+]([O-])(CCCNc1c2ccccc2nc2cccc([N+](=O)[O-])c12)C(C)C`: 87% (active).
On the same count and under the same terms, in the case of `COc1cc2c3c(cccc3c1)C(=O)N(CCN(C)C)C2=O` it was -5.45%; in that of `NC(=O)NN=C(CS)CS`, 48.5%; in that of `Cc1ccc(NC(=O)/C(Cl)=C(\Cl)C(=O)O)cc1C`, 99.5% (active).
On to `CCN(CC)CC[n+]1ccc2c(C)c3[nH]c4ccc(O)cc4c3c(C)c2c1`, for which the growth inhibition was -11.9%.
For the compound `CC(CC(C)(C)[N+](C)(C)C)[N+](C)(C)C` (configuration not stated), the growth inhibition was 96% (active).
On to `COc1ccc(OC)c2cc3ccccc3cc12`, for which the growth inhibition is 85.2% (active).
The same measure, in the same setting: next, `Nc1ncncc1C(C1=C(O)COC1=O)C1=C(O)COC1=O`: 5.95%; `CSC1=NNC(SC)=NN1`: 44.4%.
The same measure, in the same setting: in the case of `Cc1c(Cl)ccc2c1S(=O)(=O)c1cccc(Cl)c1-2` it was 29.5%; in that of `[O-][n+]1c2ccc(O)cc2nc2ccc(Cl)cc21`, 75% (active); in that of `COc1ccc2ccc3ccccc3c2c1C=O`, 13.2%.
Still for that read-out and setting: in the case of `Nc1ccc2c(c1)C(=O)c1cccc(N)c1C2=O` it was 53.9%; in that of `O=C(c1ccc(Cl)cc1Cl)C(Cl)Cl`, 85.5% (active).
Turning to `COc1cc(C(=O)/C=C/c2ccccc2O)ccc1O`, the growth inhibition was 94.4% (active).
`O=Cc1cccc2ccc3ccccc3c12`: the growth inhibition is 99.5% (active).
Regarding `O=C(Nc1ccc(Cl)cc1)OCC#CCCl`, the growth inhibition is 2.65%.
The same measure, in the same setting: next, `Cn1ccnc1Oc1ccc(Cl)cc1`: 58.3%; `c1ccc2c(c1)C(=NCCCN1CCCCCC1)c1cccn1-2`: 68.2%.
On the same count and under the same terms, next, `C/C(=N\O)C1CC2C=C(C#N)C1N(Cc1ccccc1)C2` (configuration not stated): 7.3%; `O=[N+]([O-])C(=C(Sc1ccccc1)Sc1ccccc1)C(Cl)=C(Cl)Cl`: 46.5%; `CCCCCCCCCC/C=C\C(=O)O`: 79.8% (active).
The same measure, in the same setting: next, `COc1ccc(N=C2C(=O)Nc3ccc(Br)cc32)cc1`: 10.7%; `COc1ccccc1C(=O)OCC1CCCN2CCCCC12` (configuration not stated): 93% (active); `CC(C)(Br)C(=O)/C=C/c1ccc(Cl)c(Cl)c1`: 48.2%.
For the compound `Nc1ccccc1CC(O)C(=O)O` (configuration not stated), the growth inhibition was 52.1%.
Still for that read-out and setting: next, `CC(=O)N/N=C/C(C)(C)C(C)(C)/C=N/NC(C)=O`: 19.2%; `CN(C)c1nc2sc3c(c2c(=O)o1)CCCC3`: 27.9%.
With `CC(C)OC(=O)Oc1ccccc1OC(=O)OC(C)C`, the growth inhibition was 20.9%.
Still for that read-out and setting: in the case of `Cc1ccc(N)c(S)c1` it was 36.3%.
The same measure, in the same setting: next, `O=C(O)c1ccccc1NC(=S)c1ccccc1`: 11.6%; `COC(=O)c1ccc(NCC2=CC(=O)C=CC2=O)cc1O`: 93.2% (active).
On the same count and under the same terms, next, `NC(N)=N/N=C\c1c2ccccc2cc2ccccc12`: 36.9%; `COC(=O)CSSCc1ccc([N+](=O)[O-])cc1`: 96% (active).
On to `CCS(=O)(=O)c1ccc(/C=C/C=N/NC(=S)NCC(C)C)cc1`, for which the growth inhibition was 4.2%.
Consider `N#CC(C(=O)Nc1ccccc1)C1=C(Cl)C(=O)c2ccccc2C1=O` (configuration not stated), for which the growth inhibition was 93% (active).
On the same count and under the same terms, in the case of `C[C@H](CCC(=O)NN)[C@H]1CC[C@H]2[C@@H]3CC[C@@H]4C[C@H](O)CC[C@]4(C)[C@H]3CC[C@]12C` it was 40.2%; in that of `CC[n+]1ccc2c(C)c3[nH]c4ccc(O)cc4c3c(C)c2c1`, 59.5%.
